Results filed as inconclusive are left out. A call without a number means that no potency is given here. Active and inactive are the calls of the source. Calls come from the whole dose curve; as a rule, active = well fitted inhibition curve with a large enough effect; inconclusive = small, poorly fitted or top-dose-only effect; inactive = flat fitted curve, though single readings scatter.

Calcium and integrin-binding protein 1 (Homo sapiens), sequence (Q99828 whole entry, looked up): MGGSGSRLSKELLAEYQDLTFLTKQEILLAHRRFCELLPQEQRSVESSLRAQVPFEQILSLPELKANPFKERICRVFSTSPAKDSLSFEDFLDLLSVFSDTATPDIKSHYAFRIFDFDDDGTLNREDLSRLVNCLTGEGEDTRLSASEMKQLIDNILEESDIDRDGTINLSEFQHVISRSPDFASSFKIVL

The assay has as its target Calcium and integrin-binding protein 1 (Homo sapiens) (UniProt Q99828). Put plainly: Primary qHTS for Identification of Calcium Integrin Binding Protein 1 (CIB1) Competitor (AID 1508620). Note: top concentration of the series differs between compounds. The following applies: CIB1-GST / FITC-alphaIIb peptide fluorescence polarization; series mostly up to 114 µM. In a few lines:
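Fluorescence polarization competition: GST-tagged CIB1 (1 uM final) preincubated with compound 15 min at room temperature, then FITC-labelled alphaIIb peptide (100 nM final) added. After 15 min at room temperature, polarization read at Ex 480/Em 540.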
On the technique in general: In qHTS, concentration-response curves come from the screen itself.
As for `Cc1ccc(OCCn2c(CCNC(=O)c3cccc4cc[nH]c34)nc3ccccc32)cc1`, the Potency entry is “inactive”.

In the case of `O=C(NCCc1nc2ccccc2n1CCOc1cc(F)ccc1F)C1CCCCC1`, the Potency result is “inactive”.

As for `O=C(/C=C/c1cccc(Cl)c1)Nc1cccc([S+](=O)([O-])Nc2ccccc2F)c1`, the Potency result is “inactive”.

With `CN(CC(=O)Nc1ccc(N2CCOCC2)cc1)Cc1ccccc1O`, the Potency entry was “inactive”.

With `COc1ccc(C2=Nn3c(nnc3-c3ccccc3OC)SC2)c(OC)c1`, the Potency result was “inactive”.

Turning to `CCC(=O)NC(c1cc(Cl)c2ccccc2c1O)C1CC1` (stereo not given), the Potency result was “inactive”.

Regarding `c1ccc(CN(Cc2ccccc2)Cc2nnc(-c3cc4ccccc4[nH]3)s2)cc1`, the Potency entry was “inactive”.

`CCCCN(C)C(=O)Cn1nc(-c2ccc(C(C)(C)C)cc2)ccc1=O`: the Potency result is “inactive”.

On to `CC(C)c1cc2c(s1)c1cnn(Cc3ccccc3F)c(=O)c1n2C`, for which the Potency result was “inactive”.

`CC(=O)c1cccc(NC(=O)Nc2nnc(-c3ccncc3)s2)c1`: the Potency entry was “inactive”.

As for `CN(C)C1CCN(Cc2cc(COCc3ccccc3)c3cccnc3c2O)C1` (stereo not given), the Potency entry is “inactive”.

Turning to `O=C1CCCC2=C1C(c1[nH]ncc1Cl)NC(=NCc1ccoc1)N2` (stereo not given), the Potency result is “inactive”.

Regarding `Cc1cnc(-c2ccccc2C(C)C)nc1NCc1cccnc1`, the Potency entry is “inactive”.

As for `COc1cccc(CNc2ccc(S(=O)(=O)Nc3cccnc3)cc2)c1O`, the Potency entry was “inactive”.

`COc1ccc(-c2no[n+]([O-])c2C#N)cc1`: the Potency result was “inactive”.

Take `O=[S+]([O-])(c1ccc2c(c1)OCCO2)N1CCN([S+](=O)([O-])c2ccc(F)cc2Br)CC1`: the Potency entry is “inactive”.

For `O=S(=O)(Nc1cccc2cccnc12)c1ccc(Br)cc1`, the Potency entry is “inactive”.

Turning to `N#Cc1ccc(-c2nc(NCc3ccc(-c4ccnc(C(F)(F)F)c4)cc3)c3ccccc3n2)cc1`, the Potency entry was “inactive”.

For the compound `O=C(c1ccc2c(c1)ncn2-c1cccc(C(F)(F)F)c1)N1CCCCC1`, the Potency entry is “inactive”.

Turning to `O=C(/C=C/c1ccc(C(F)(F)F)cc1)Nc1cccc([S+](=O)([O-])Nc2ccccc2F)c1`, the Potency entry is “inactive”.

Turning to `O=C(Nc1ccc2ccccc2c1)Nc1nnc(-c2ccc(O)cc2)s1`, the Potency entry is “inactive”.

As to `Fc1ccc(Nc2nc(-c3ccnc(N4CCCCC4)c3)nc3ccccc23)cc1F`, the Potency entry is “inactive”.

As for `CCOc1ccc(CCNC(=O)c2ccnn2Cc2cccc(C)c2)cc1OCC`, the Potency result is “inactive”.

For the compound `Cc1ccc(OCCn2c(CCNC(=O)c3ccccc3[N+](=O)[O-])nc3ccccc32)cc1`, the Potency result is “inactive”.

As to `O=C(O)c1ccc(-n2cccc2/C=C2\SC(=O)N(Cc3ccc(Cl)cc3)C2=O)cc1`, the Potency entry was “inactive”.

As to `O=C(OCC#CCSc1nnc(-c2cccc3ccccc23)o1)c1ccc2ccccc2c1`, the Potency entry is “inactive”.

Consider `Cc1ccc(NC(=O)CN2C(=O)N/C(=C\c3cccn3-c3ccc(C(=O)NC#N)cc3)C2=O)cc1`, for which the Potency result was “inactive”.

For the compound `O=C(c1ccccc1O)N(Cc1ccccc1)Cc1cccs1`, the Potency entry is “inactive”.

In the case of `Cc1noc(C)c1-c1ccc2ncnc(NCc3ccc(F)cc3)c2c1`, the Potency result was “inactive”.

As to `O=C(NCc1ccc(Cl)c(Cl)c1)Nc1nnc(-c2ccncc2)s1`, the Potency entry was “inactive”.

Take `O=S(=O)(NC1CCC(NS(=O)(=O)c2c(F)cccc2F)CC1)c1ccc2c(c1)OCCO2` (stereo not given): the Potency result was “inactive”.

Consider `Cc1cc(C)nc(NC(=S)N2CCN(c3ccc4nccn4c3)CC2)c1`, for which the Potency result was “inactive”.

Regarding `COc1cc(F)c(S(=O)(=O)N2CCN(S(=O)(=O)c3ccc(N)cc3)CC2)c(F)c1`, the Potency result was “inactive”.

Turning to `O=[N+]([O-])c1ccc(-c2nc(Nc3ccc(F)c(F)c3)c3ccccc3n2)cc1`, the Potency entry was “inactive”.

For `Cc1cnc(-c2ccccc2C(C)C)nc1N(C)Cc1ccc(-c2cccnc2)cc1`, the Potency entry was “inactive”.

With `CCOc1ccc(CCNC(=O)c2csc(Br)n2)cc1OCC`, the Potency entry is “inactive”.

For the compound `COc1cccc(C2c3c(ncn(-c4cccc(C)c4)c3=N)Oc3ccc4ccccc4c32)c1` (stereo not given), the Potency entry was “inactive”.

Take `Cc1csc(CNc2ncnc3ccc(-c4ccc5c(c4)OCO5)cc23)n1`: the Potency entry is “inactive”.

`O=c1c(Nc2ccc(Cl)c(Cl)c2)c(Nc2nnc(-c3ccncc3)s2)c1=O`: the Potency result was “inactive”.

Turning to `CC(=O)c1c(C)[nH]c(C(=O)Nc2ccc(OCCCN(C)C)c(S(=O)(=O)Nc3ccc(Br)cc3)c2)c1C`, the Potency entry is “inactive”.
